The whole screen tested about 5,500 compounds, of which about 2,000 (36%) were called active. About 18% were inconclusive and are not listed. No stated cut-off is given here; in the data, active means normalized growth mostly below about 0.91 (no sharp cut-off); inconclusive means no clear call, values can overlap the other calls; inactive means mostly above about 0.92. The list shows a part of the results.
Test: chemical genetic growth profiling, strain panel (AID 1159580);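 further: tested at 20 µM; growth read once vehicle control cultures reached saturation at 30 °C; 1 = growth at the plate median or of vehicle wells; lower values mean less growth of the strain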
Details: growth OD

Measured: normalized growth

CN(C)C1C(=O)C(C(N)=O)=C(O)C2(O)C(=O)C3=C(O)c4c(O)ccc(Cl)c4C(C)(O)C3CC12 (stereo unspecified)
inactive: S. cerevisiae deletion strains, locus YAL013W, strain DEP1, active compounds read low 1 | S. cerevisiae deletion strains, locus YBR021W, strain FUR4, active compounds read low 0.979 | S. cerevisiae deletion strains, locus YBR229C, strain ROT2, active compounds read low 0.991 | S. cerevisiae deletion strains, locus YCL029C, strain bik1, active compounds read low 0.975 | S. cerevisiae deletion strains, locus YDL035C, strain GPR1, active compounds read low 1.01 | S. cerevisiae deletion strains, locus YDL074C, strain BRE1, active compounds read low 1.06 | S. cerevisiae deletion strains, locus YDL101C, strain DUN1, active compounds read low 0.995 | S. cerevisiae deletion strains, locus YDL134C, strain PPH21, active compounds read low 0.992 | S. cerevisiae deletion strains, locus YDL185W, strain tfp1, active compounds read low 0.993 | S. cerevisiae deletion strains, locus YDL192W, strain arf1, active compounds read low 0.99 | S. cerevisiae deletion strains, locus YDR101C, strain arx1, active compounds read low 0.997 | S. cerevisiae deletion strains, locus YDR150W, strain NUM1, active compounds read low 0.992 | S. cerevisiae deletion strains, locus YDR162C, strain NBP2, active compounds read low 1.01 | S. cerevisiae deletion strains, locus YDR318W, strain mcm21, active compounds read low 0.99 | S. cerevisiae deletion strains, locus YDR388W, active compounds read low 0.991 | S. cerevisiae deletion strains, locus YDR502C, strain sam2, active compounds read low 0.993 | S. cerevisiae deletion strains, locus YEL061C, strain CIN8, active compounds read low 0.999 | S. cerevisiae deletion strains, locus YER110C, active compounds read low 0.984 | S. cerevisiae deletion strains, locus YER155C, strain BEM2, active compounds read low 0.997 | S. cerevisiae deletion strains, locus YER167W, strain BCK2, active compounds read low 0.988 | S. cerevisiae deletion strains, locus YGL078C, strain dbp3, active compounds read low 0.99 | S. cerevisiae deletion strains, locus YGL086W, strain mad1, active compounds read low 0.982 | S. cerevisiae deletion strains, locus YGL248W, strain PDE1, active compounds read low 0.985 | S. cerevisiae deletion strains, locus YGR078C, strain PAC10, active compounds read low 1.02 | S. cerevisiae deletion strains, locus YGR135W, strain pre9, active compounds read low 1.01 | S. cerevisiae deletion strains, locus YGR229C, strain SMI1, active compounds read low 1.04 | S. cerevisiae deletion strains, locus YGR252W, strain gcn5, active compounds read low 0.948 | S. cerevisiae deletion strains, locus YHR030C, strain SLT2, active compounds read low 0.99 | S. cerevisiae deletion strains, locus YHR079C, strain IRE1 (second series), active compounds read low 0.979 | S. cerevisiae deletion strains, locus YHR094C, strain hxt1, active compounds read low 0.991 | S. cerevisiae deletion strains, locus YHR129C, strain ARP1, active compounds read low 0.994 | S. cerevisiae deletion strains, locus YHR200W, strain rpn10, active compounds read low 0.98 | S. cerevisiae deletion strains, locus YIL066C, strain RNR3, active compounds read low 0.993 | S. cerevisiae deletion strains, locus YIL073C, strain SPO22, active compounds read low 0.96 | S. cerevisiae deletion strains, locus YIL125W, strain kgd1, active compounds read low 1 | S. cerevisiae deletion strains, locus YIR030C, strain dcg1, active compounds read low 0.986 | S. cerevisiae deletion strains, locus YJL095W, strain BCK1, active compounds read low 1.03 | S. cerevisiae deletion strains, locus YJL134W, strain LCB3, active compounds read low 0.991 | S. cerevisiae deletion strains, locus YJL168C, strain set2, active compounds read low 0.991 | S. cerevisiae deletion strains, locus YJL187C, strain SWE1 (second series), active compounds read low 0.996 | S. cerevisiae deletion strains, locus YJR043C, strain POL32, active compounds read low 0.984 | S. cerevisiae deletion strains, locus YJR075W, strain HOC1, active compounds read low 1.01 | S. cerevisiae deletion strains, locus YKL009W, strain mrt4, active compounds read low 0.964 | S. cerevisiae deletion strains, locus YKL068W, active compounds read low 0.996 | S. cerevisiae deletion strains, locus YKL085W, strain MDH1 (second series), active compounds read low 0.984 | S. cerevisiae deletion strains, locus YKL085W, strain MDH1, active compounds read low 0.984 | S. cerevisiae deletion strains, locus YKL190W, strain CNB1, active compounds read low 1 | S. cerevisiae deletion strains, locus YKR001C, strain vps1, active compounds read low 0.985 | S. cerevisiae deletion strains, locus YLR039C, strain RIC1, active compounds read low 0.964 | S. cerevisiae deletion strains, locus YLR058C, strain SHM2, active compounds read low 0.991 | S. cerevisiae deletion strains, locus YLR102C, strain apc9, active compounds read low 0.985 | S. cerevisiae deletion strains, locus YLR262C, strain YPT6, active compounds read low 0.985 | S. cerevisiae deletion strains, locus YLR268W, strain sec22, active compounds read low 0.999 | S. cerevisiae deletion strains, locus YLR330W, strain CHS5, active compounds read low 0.991 | S. cerevisiae deletion strains, locus YLR342W, strain FKS1 (second series), active compounds read low 0.932 | S. cerevisiae deletion strains, locus YLR371W, strain rom2, active compounds read low 0.979 | S. cerevisiae deletion strains, locus YLR418C, strain cdc73, active compounds read low 1.02 | S. cerevisiae deletion strains, locus YML016C, strain PPZ1, active compounds read low 0.986 | S. cerevisiae deletion strains, locus YML032C, strain rad52, active compounds read low 0.98 | S. cerevisiae deletion strains, locus YML124C, strain tub3, active compounds read low 0.989 | S. cerevisiae deletion strains, locus YMR078C, strain ctf18, active compounds read low 0.983 | S. cerevisiae deletion strains, locus YMR223W, strain ubp8, active compounds read low 0.97 | S. cerevisiae deletion strains, locus YMR263W, strain SAP30, active compounds read low 1.02 | S. cerevisiae deletion strains, locus YMR307W, strain GAS1, active compounds read low 0.937 | S. cerevisiae deletion strains, locus YNL067W, strain RPL9B, active compounds read low 1.03 | S. cerevisiae deletion strains, locus YNL128W, strain TEP1, active compounds read low 1.02 | S. cerevisiae deletion strains, locus YNL153C, strain GIM3, active compounds read low 1.01 | S. cerevisiae deletion strains, locus YNL233W, strain BNI4, active compounds read low 0.999 | S. cerevisiae deletion strains, locus YNL250W, strain rad50, active compounds read low 1 | S. cerevisiae deletion strains, locus YNL271C, strain bni1, active compounds read low 0.998 | S. cerevisiae deletion strains, locus YNL298W, strain CLA4, active compounds read low 0.994 | S. cerevisiae deletion strains, locus YNL307C, strain MCK1, active compounds read low 0.976 | S. cerevisiae deletion strains, locus YNL322C, strain KRE1, active compounds read low 1 | S. cerevisiae deletion strains, locus YNR052C, strain pop2, active compounds read low 0.974 | S. cerevisiae deletion strains, locus YOL006C, strain TOP1, active compounds read low 1.09 | S. cerevisiae deletion strains, locus YOL012C, strain htz1 0.811 | S. cerevisiae deletion strains, locus YOL147C, strain pex11, active compounds read low 0.992 | S. cerevisiae deletion strains, locus YOR061W, strain CKA2, active compounds read low 0.997 | S. cerevisiae deletion strains, locus YOR069W, strain VPS5, active compounds read low 0.993 | S. cerevisiae deletion strains, locus YOR136W, strain idh2, active compounds read low 0.992 | S. cerevisiae deletion strains, locus YOR144C, strain elg1, active compounds read low 0.985 | S. cerevisiae deletion strains, locus YOR184W, strain ser1, active compounds read low 0.973 | S. cerevisiae deletion strains, locus YOR316C, strain cot1, active compounds read low 0.971 | S. cerevisiae deletion strains, locus YPL055C, strain LGE1, active compounds read low 1.04 | S. cerevisiae deletion strains, locus YPL241C, strain CIN2, active compounds read low 0.997 | S. cerevisiae deletion strains, locus YPR119W, strain clb2, active compounds read low 0.998 | S. cerevisiae deletion strains, locus YPR141C, strain kar3, active compounds read low 1 | S. cerevisiae deletion strains, locus YPR163C, strain tif3, active compounds read low 0.991 | S. cerevisiae deletion strains, locus YPR167C, strain met16, active compounds read low 0.992 | S. cerevisiae deletion strains, strain wtn01, active compounds read low 0.988 | S. cerevisiae strains, strain wild type, active compounds read low 1

Source: PubChem BioAssay AID1159580 (chemical genetic matrix, 2015)
